In all, about 320,000 compounds went through this assay and about 2,100 (0.66%) were called active. Roughly 53% stayed inconclusive and do not appear here. Calls follow the shape of the dose curve; as a rule, active = well fitted inhibition curve with a large enough effect in the signal ratio, with a control signal flat (not every such curve was filed as active); inconclusive = small, poorly fitted or top-dose-only effect, or effect the other way, or a change in a side signal; inactive = flat fitted curve, though single readings scatter; the % refers to the signal ratio. Many of the other results were omitted from the sample, so actives are more common in it than they were.
Test: qHTS Assay for Lipid Storage Modulators in Drosophila S3 Cells;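 as to cell number change: cells counted by Cell Tracker Red CMTPX staining in the red channel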; as to lipid storage change, negative = inhibition: % is scaled to controls: 0 for no effect and ±100 for the full control effect
Conditions: BODIPY lipid droplet fluorescence, 18-24 h, cells fed with added oleic acid; cell number change: measured here: cell count max response; series mostly up to 46.1 µM; lipid storage change, negative = inhibition: at the top concentration
Outline: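 Drosophila S3 cells loaded with oleic acid (400 uM, as added) and compounds at several concentrations; lipid droplets imaged by 488-nm laser-scanning cytometry, 500–530 nm intensity and object ratio to cell channel. Percent activity normalized to 20 uM Triacsin C.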
Potency is read from the fitted curve at half-maximal effect.

Row | SMILES | lipid storage change, negative = inhibition | cell number change [%] | outcome | Potency
1 | CCOC(=O)N1CCN(CC(O)c2c[nH]c3ccccc23)CC1 (stereo unspecified) | 1.13% (inactive) | 14.4 |  | 
2 | CCCCC[C@H]1CN(C2CCCCC2)C(=O)[C@@H]1CC(=O)NCc1ccccc1 |  | -8.08 |  | 16.4 µM (active)
3 | Cc1ccc(S(=O)(=O)C2(C(=O)NC3CCCCC3C)CC2)cc1 (stereo unspecified) | -7.07% (inactive) | -11.4 |  | 
4 | COCC(=O)N1CCC(Oc2ccc(C(=O)NCc3cnc(C)cn3)cc2)CC1 | 0.0981% (inactive) | 0.0828 |  | 
5 | COc1ccc(CNC(=O)CC2(CC(=O)O)CCCCC2)cc1 | -10.1% (inactive) | -16.2 |  | 
6 | Cc1csc(NC(=O)CSc2ncnc3ccccc23)n1 | 25.2% (inactive) | -0.862 |  | 
7 | Cc1cc(C(F)(F)F)c2c(N)c(C(=O)NC3CC3)sc2n1 |  | -6.29 |  | 17.8 µM (active)
8 | O=C(CN1C(=O)COc2ccccc21)N1CCOCC1 |  |  | inactive | 
9 | CSc1ccccc1NC(=O)C1=CC(c2cccs2)=NS(=O)(=O)N1C |  | -26.8 |  | 4.11 µM (active)
10 | COc1ccc(CNS(=O)(=O)c2ccc(-n3cnnn3)c(C)c2)cc1 |  | -1.28 |  | 18.4 µM (active)
11 | CN1/C(=C\C(=O)C(F)F)C(C)(C)c2ccccc21 |  |  | inactive | 
12 | CCOc1ccc(N2C(=O)Cc3ccccc3C2=O)cc1 |  | 0.833 |  | 29.1 µM (active)
13 | O=S(=O)(Nc1ccc(N2CCCCC2)cc1)c1ccccc1F | -8.36% (inactive) | -15.7 |  | 
14 | CCc1cccc(NC(=O)CCCN2C(=O)C(c3ccccc3)Oc3cccnc32)c1 (stereo unspecified) |  | 12 |  | 20.6 µM (active)
15 | Cc1nc(Cc2ccc(OC(C)C)cc2)[nH]c(=O)c1CC(=O)O | 17.8% (inactive) | 12.4 |  | 
16 | COc1cccc(C(=O)Nc2nc3ccccc3[nH]2)c1 | -0.695% (inactive) | 17.8 |  | 
17 | Cc1ccccc1C(=O)N1CCN(c2ccc(NC(=O)c3cccnc3)cc2)CC1 | -0.627% (inactive) | 24.6 |  | 
18 | CCn1c2ccc(C)cc2c2nc3cc(C(=O)O)ccc3nc21 | -18% (inactive) | -5.53 |  | 
19 | O=C(NCc1ccccc1)/C(=C/c1ccc([N+](=O)[O-])cc1)NC(=O)c1ccco1 |  | -3.81 | inactive | 
20 | O=C1c2ccccc2C(=O)C1c1ccccn1 | 1.08% (inactive) | 7 |  | 
21 | COc1ccc(N2CCN(C(=O)COC(=O)/C=C/c3ccc(OC(F)F)cc3)CC2)cc1 | 12.6% (inactive) |  |  | 
22 | O=Cc1c(N2CCN(c3ccccc3)CC2)nc2ccccn2c1=O | 4.25% (inactive) | 2.17 |  | 
23 | O=C(Nc1ccc(F)cc1)N1CCN(c2nc3ccccc3s2)CC1 |  |  |  | 4.11 µM (active)

Row | SMILES | lipid storage change, negative = inhibition | cell number change [%] | outcome | Potency
24 | Cc1cc(C(=O)Nc2cccc(NC(=O)c3ccco3)c2)ccc1[N+](=O)[O-] |  | -29.7 |  | 1.84 µM (active)
25 | COc1ccc(OC)c(C2=NOC(C(=O)NCc3cccs3)C2)c1 (stereo unspecified) | -0.872% (inactive) | 19.5 |  | 
26 | c1ccc(CCNCC2COc3ccccc3O2)cc1 (stereo unspecified) | 7.04% (inactive) | 16.7 |  | 
27 | COc1ccc(CNc2nc(S(=O)(=O)c3ccccc3)c(Cl)s2)cc1OC |  | -10.4 | inactive | 
28 | O=C(OCc1nnc(-c2ccccc2)o1)c1cc(S(=O)(=O)N2CCOCC2)ccc1F | 14.7% (inactive) | -16.6 |  | 
29 | CCOc1ccccc1C(=O)N/N=C/c1coc2ccc(C)cc2c1=O |  | -20.2 |  | 10.3 µM (active)
30 | COc1ccc(-c2nnn(CC(=O)N3CCN(c4ccc(F)cc4)CC3)n2)cc1 | -12.3% (inactive) | 0.734 |  | 
31 | Cn1cccc1P(=O)(c1cccn1C)c1cccn1C |  | -5 |  | 5.17 µM (active)
32 | Cc1ccnc2c1ccc1c(C)ccnc12 | -13.5% (inactive) | -0.829 |  | 
33 | Cc1nc(SCC(O)CCl)c([N+](=O)[O-])[nH]1 (stereo unspecified) | -0.122% (inactive) | 21.1 |  | 
34 | CSCCC(NC(=O)c1ccc(Cl)cc1Cl)C(=O)N(C)Cc1nc2ccccc2c(=O)[nH]1 (stereo unspecified) | 1.6% [at 0.0737 µM] (inactive) |  |  | 
35 | CCCc1cc(=O)c2c(O)cccc2o1 | 0.102% (inactive) | -3.96 |  | 
36 | CN(c1ccccc1)S(=O)(=O)c1ccc(C(=O)NCc2cccs2)cc1 | -14.7% (inactive) |  |  | 
37 | CC1=N/C(=C/c2cccnc2)C(=O)O1 | 0.341% (inactive) | -0.0715 |  | 
38 | Cc1ccc(NC(=S)N2CCC(N(C)CC3CCCO3)CC2)cc1 (stereo unspecified) | 1.85% (inactive) | 14.9 |  | 
39 | CCCCC(CCC(=O)O)(C(=O)OCC)c1csc(Nc2ccccc2)n1 (stereo unspecified) | 9.89% (inactive) | 0.537 |  | 
40 | COc1ccc(OC)c(S(=O)(=O)N2CCCC(C(=O)N3CCCCCC3)C2)c1 (stereo unspecified) |  | -13.8 |  | 3.26 µM (active)
41 | COc1ccc(NC(=S)N2CCC(C(=O)c3ccc(OC)cc3)CC2)cc1 | 10.2% (inactive) | -17.6 |  | 
42 | O=[N+]([O-])c1cc2c(cc1Br)CCN2 | 21.7% (inactive) | -0.505 |  | 
43 | CC(=O)c1cccc(OCC(=O)Nc2cc(S(=O)(=O)N3CCOCC3)ccc2N2CCCC2)c1 | -3.85% (inactive) | -28.5 |  | 
44 | COC(=O)C1=C(C)N(Cc2ccccc2)C(=NCc2ccccc2)N[C@H]1c1cccc(F)c1 | -22.4% (inactive) | -6.29 |  | 
45 | CCC1CN(C(=O)N2CCC(C(=O)NCCc3ccccc3OC)CC2)c2ccccc2O1 (stereo unspecified) |  | 13.3 |  | 6.51 µM (active)
46 | O=C(CCCc1nc2ccccc2s1)N1CCN(c2ccccc2F)CC1 | 2.32% (inactive) | 22.1 |  | 

Row | SMILES | lipid storage change, negative = inhibition | cell number change [%] | outcome | Potency
47 | CCN(CC)C(=O)Oc1ccc(Cl)c2cccnc12 | 4.69% (inactive) | -13.1 |  | 
48 | COc1ccc(CNC(=O)C2CCCN(S(=O)(=O)c3cnc[nH]3)C2)cc1 (stereo unspecified) |  | -8.84 |  | 8.2 µM (active)
49 | CC(C)(C)CC(=O)Nc1nn[nH]n1 | 2.6% (inactive) | -2.51 |  | 
50 | CCOc1ccc(C(C)=O)cc1CN1C(=O)NC2(CCCCCC2)C1=O |  | 3.15 |  | 0.13 µM (active)
51 | Cc1ccc(S(=O)(=O)N2CCN(S(=O)(=O)c3ccc(C)cc3)C3OCCOC32)cc1 (stereo unspecified) | 10.1% (inactive) | -0.0898 |  | 
52 | Cc1noc(C)c1COc1ccc(C(=O)NNC(=O)c2ccccc2)cc1 | 12.6% (inactive) | 2.9 |  | 
53 | O=C(Nc1cc(Cl)ccc1Oc1ccccc1)C1=COCCO1 |  | -27.8 | inactive | 
54 | O=S(=O)(c1ccc(Cl)cc1)N1CCn2c1nc1ccccc12 |  |  | inactive | 
55 | COC(=O)c1c(NC(=O)CN2C(=O)NC3(CCC(C)CC3)C2=O)sc2c1CCC2 (stereo unspecified) | 20.5% (inactive) | -11.8 |  | 
56 | Cc1ccc(S(=O)(=O)N2CCC(C(=O)NNS(=O)(=O)c3ccc(Cl)cc3)CC2)cc1 | -27.5% (inactive) | 4.8 |  | 
57 | Cc1ccc([N+](=O)[O-])cc1NC(=O)CN(C)CCOc1ccccc1 | 14.4% (inactive) | 12 |  | 
58 | Cc1[nH]c2ccccc2c1SCC(=O)N1CCC(C)CC1 | -7.23% (inactive) | -5.95 |  | 
59 | c1ccc(-n2cc(CN3CCC(N4CCOCC4)CC3)c(-c3ccc4c(c3)OCO4)n2)cc1 | 13.6% (inactive) | 13.9 |  | 
60 | CC(C)(C)C(=O)COC(=O)c1cc(S(=O)(=O)N2CCCCC2)ccc1N1CCOCC1 | -21.4% [at 0.0737 µM] (inactive) | -8.75 |  | 
61 | CC(C)CC(NC(=O)c1ccccc1)C(=O)OCC(=O)Nc1ccc(Br)cn1 (stereo unspecified) |  |  | inactive | 
62 | CC(C)CCNC(=O)CCc1nnc(COc2ccccc2)o1 | 19.4% (inactive) | 3.37 |  | 
63 | Cc1ccc(S(N)(=O)=O)c(C)c1-n1cnnn1 | 3.06% (inactive) | 3.24 |  | 
64 | CCOc1cc(N2CCOCC2)c(OCC)cc1NC(=O)Cn1[nH]c(=O)c2ccccc2c1=O | 5.54% (inactive) | 7.32 |  | 
65 | COc1cc(CC(=O)OCC(=O)NC2CCCCC2C)cc(OC)c1OC (stereo unspecified) |  | -2.51 | inactive | 
66 | O=C(Nc1ccncc1)C1CCN(S(=O)(=O)c2cccc(C(F)(F)F)c2)CC1 | 9.54% (inactive) | -3.08 |  | 
67 | CCOC(=O)CSc1ncnc2c1cnn2-c1ccc(Cl)cc1 |  | 4.64 |  | 0.184 µM (active)
68 | O=C(NC1CCN(S(=O)(=O)c2ccc(F)cc2)CC1)C1CCCCC1 |  | -18.1 |  | 5.17 µM (active)
69 | CCOC(=O)c1ccc(-c2ccc(/C=N/NC(=O)Cc3nnc(N)s3)o2)cc1 |  | -10.3 | inactive | 

Row | SMILES | lipid storage change, negative = inhibition | cell number change [%] | outcome | Potency
70 | Cc1cc(=O)oc2cc(Oc3ncccc3[N+](=O)[O-])ccc12 | -0.796% (inactive) | 13.9 |  | 
71 | COc1ccc(S(=O)(=O)N2CCC(C(=O)NCCc3ccccc3)CC2)cc1 | 4.73% (inactive) | 20.5 |  | 
72 | COc1ccc(N2CCN(C(=O)CSc3ccc(C)cc3)CC2)cc1 | -0.457% (inactive) | 6.76 |  | 
73 | CC(C)Sc1nnc([C@@H]2CCCN2C(=O)OC(C)(C)C)o1 |  | -3.74 |  | 32.6 µM (active)
74 | CCn1cc(S(=O)(=O)NC(C)c2cc(OC)ccc2OC)cn1 (stereo unspecified) | -0.989% (inactive) | 5.77 |  | 
75 | CC(=O)NS(=O)(=O)c1ccc(NC(=O)c2cc3c(=O)n4ccccc4nc3s2)cc1 | 5.64% (inactive) | 21.8 |  | 
76 | CC[C@H](C)[C@H](NC(N)=O)C(=O)Nc1ccc(S(=O)(=O)NC(C)C)cc1 | -0.365% (inactive) | 3.97 |  | 
77 | NC(=O)C(c1ccc(Cl)cc1)c1ncc(C(F)(F)F)cc1Cl (stereo unspecified) | 20.1% (inactive) | 6.15 |  | 
78 | COc1ccc(Br)cc1CN(C)C(=O)Cc1ccc(OC)c(S(=O)(=O)N2CCOCC2)c1 |  | 30.1 |  | 10.3 µM (active)
79 | Cc1ccccc1NC(=S)NC(C)CCc1ccccc1 (stereo unspecified) | -12% (inactive) | -4.86 |  | 
80 | CC(C)CN1CCN(Cc2cnc(N3CCOCC3)s2)CC1CCO (stereo unspecified) | 9.67% (inactive) | 24.7 |  | 
81 | O=C(CN1C(=O)/C(=C/c2ccccc2)SC1=S)NC1CCS(=O)(=O)C1 (stereo unspecified) | -13.4% (inactive) |  |  | 
82 | CCc1nnc(NC(=O)CSc2nnc(CSc3nc(C)cc(C)n3)o2)s1 | 7.1% (inactive) | 9.83 |  | 
83 | O=C(NCCCn1ccnc1)c1cc2cc([N+](=O)[O-])ccc2oc1=O | 19.8% (inactive) | 15.7 |  | 
84 | CCN(CC)S(=O)(=O)c1ccc(C(=O)NCCCN=C2NS(=O)(=O)c3ccccc32)cc1 | 3.19% (inactive) | 17.2 |  | 
85 | COc1ccc(C2C(C(=O)c3ccco3)=C(O)C(=O)N2CC2CCCO2)c(OC)c1 (stereo unspecified) | -8.33% (inactive) | -0.87 |  | 
86 | CCOC(=O)CN(C(=O)CSc1nnc(-c2ccncc2)n1CCCOC)c1ccccc1 | -0.702% (inactive) | -3.7 |  | 
87 | COc1ccccc1OCC(=O)Nc1ccc(NC(=O)COc2ccccc2OC)cc1 | -14.2% (inactive) | -9.29 |  | 
88 | O=C(Nc1ncc(Cc2cccc(Cl)c2)s1)C1CCCO1 (stereo unspecified) | 0.772% (inactive) | -0.923 |  | 
89 | CCCCNc1c(-c2ccc(-c3cccc(Cl)c3)cc2)nc2ccccn12 |  | 5.08 |  | 23.1 µM (active)
90 | O=C(NCc1ccc(Cl)cc1)N1CCN(S(=O)(=O)c2ccccc2)CC1 | -6.54% (inactive) | 17.1 |  | 
